For 40 compounds, viability results are on record in PubChem BioAssay.

Inconclusive results are not listed. Active and inactive are the calls of the source.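 The calls were made as follows, unless noted: active = viability at or below 27.92% in each of two runs, the all-compound median minus 4 SD; inconclusive = no clear call, values can overlap the other calls; inactive = the rest.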

The first test can be described thus: growth suppression of beta-catenin knockout HCT116, pilot screen, human colon tumor cells (AID 823;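 active = cell viability at or below a set limit in both duplicate runs, the limit being the all-compound median minus 4 SD, cut at about 23% in these data, passing the limit was not always enough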;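 also: 0% = wells killed by 20 µM Hyamine and 100% = untreated DMSO cell wells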). Conditions: CellTiter-Glo, 60 h, at 10 µM, active compounds read low. Background: Cellular ATP, detected with luciferase, serves as a proxy for viable cell number.
Usually viability stands for a read-out of living cells in per cent, often relative to untreated cells. For the compound `COc1cc(NC(=O)C2C3C=CC(C3)C2C(=O)O)c(OC)cc1Cl` (stereo not drawn), the viability is 101% (inactive).

Turning to `COc1ccc(C2CC(c3ccc(C)cc3)Nc3ncnn32)cc1` (stereo not drawn), the viability was 104% (inactive).

For the compound `CCc1ccc(C2CC(c3cccc(OC)c3)n3nc(N)nc3N2)cc1` (stereo not drawn), the viability was 93.3% (inactive).

As to `COc1ccc(NS(=O)(=O)c2coc(C(N)=O)c2)cc1Cl`, the viability was 108% (inactive).

On to `O=C1c2ccccc2S(=O)(=O)N1CC(O)Cn1c2ccccc2c2ccccc21` (stereo not drawn), for which the viability was 89.7% (inactive).

Take `O=C(Nc1nnc(-c2ccc(Cl)cc2)o1)C1CCCCC1`: the viability was 54.2% (inactive).

Turning to `O=C1c2ccccc2C(Nc2ccc(F)cc2F)N1CCN1CCOCC1` (stereo not drawn), the viability was 98.8% (inactive).

`CCOc1ccc(N(CC(=O)NC2CCCCC2)S(=O)(=O)c2c(C)noc2C)cc1`: the viability was 95.5% (inactive).

In the case of `Cc1ccc2oc(=O)c3cnn(CC(=O)N4CCCc5ccccc54)c3c2c1`, the viability is 91.3% (inactive).

With `O=C(Nn1cnnc1)C1Cc2ccccc2CN1S(=O)(=O)c1ccc(F)cc1` (stereo not drawn), the viability is 101% (inactive).

Turning to `Cc1cc(C)cc(N(CC(=O)NC2CCC(C)CC2)S(=O)(=O)c2c(C)noc2C)c1` (stereo not drawn), the viability is 97.5% (inactive).

Turning to `Cc1nc2ccccn2c1/C(O)=C1\C(=O)C(=O)N(CCCN(C)C)C1c1ccc(F)cc1` (stereo not drawn), the viability was 104% (inactive).

In the case of `CC(=O)N(C(C)=O)c1ncc2c([nH]c3ccccc32)c1C#N`, the viability is 66.9% (inactive).

With `CC(C)c1ccc(C(O)c2cnc(C(C)C)n2C)cc1` (stereo not drawn), the viability is 96.4% (inactive).

For the compound `COCCn1cc(C(=O)c2ccccc2OCC(=O)Nc2cc(C)on2)cc(C#N)c1=O`, the viability is 92.9% (inactive).

`O=C(NC(=O)c1cccc(F)c1)OC[C@@H]1CCCN2CCCC[C@H]12`: the viability was 99.4% (inactive).

For `CCN1CCN(C(=O)Cn2ncc3ccsc3c2=O)CC1`, the viability is 105% (inactive).

As to `CCCC(=O)Nc1cc(C)c2c(=O)oc3ccccc3c2n1`, the viability is 82.5% (inactive).

On to `Cc1cc(C)c(C#N)c(SCC(=O)Nc2ccc(S(=O)(=O)Nc3onc(C)c3C)cc2)n1`, for which the viability was 109% (inactive).

Consider `CC1=C(C(N)=O)C(c2ccncc2)n2nc(-c3ccccc3Cl)nc2N1` (stereo not drawn), for which the viability is 94% (inactive).

As to `O=C(C1CCCN1S(=O)(=O)c1cccc2cccnc12)N1CCn2c1nc1ccccc12` (stereo not drawn), the viability was 97.4% (inactive).

`Cc1ccc(C(=O)CC2(O)C(=O)N(C)c3ccc(Br)cc32)c(C)c1` (stereo not drawn): the viability was 71.5% (inactive).

For `COc1ccc(OCCSc2nc3ccccc3n2CC(=O)O)cc1`, the viability was 99.6% (inactive).

The next test can be described thus: growth suppression of PTEN-deleted HCT116, pilot screen, cell-based, HCT116 clonal line, CellTiter-Glo (AID 824).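 Also: 0% = 20 µM Hyamine control and 100% = vehicle cell control.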 Conditions: 60 h, at 10 µM, active compounds read low.
Regarding `O=C(Cn1cc2c(n1)CCCCC2)N1CCc2ccccc21`, the viability is 81% (inactive).

As to `CC(C)c1nccn1S(=O)(=O)c1cc(Cl)ccc1Cl`, the viability was 97.2% (inactive).

As for `CC(=O)Nc1cccc(NC(=O)CSc2nn3c(=O)c(C)nnc3s2)c1`, the viability is 103% (inactive).

Take `CCOc1ccc2nc(Nc3nc4c(c(=O)[nH]3)CCC4)nc(C)c2c1`: the viability was 96.4% (inactive).

In the case of `C(=N\c1c(-c2ccccc2)nc2n1CCS2)/c1ccccc1`, the viability was 90.2% (inactive).

On to `CCN(CC)S(=O)(=O)c1ccc2oc(C(=O)N3CCOCC3)c(C)c2c1`, for which the viability is 98.8% (inactive).

For `CCOC(=O)C1CCN(Cc2ccc(OC)c(C)c2OC)CC1`, the viability was 80.3% (inactive).

Regarding `Cc1cc(N)n2nc(-c3ccccc3)cc2n1`, the viability was 65.3% (inactive).

Take `Cc1nnc(SCC(=O)Nc2sc3c(c2C#N)CCCC3)[nH]c1=O`: the viability was 101% (inactive).

As to `Cc1cc(NC(=O)COc2cccc(C)c2C)no1`, the viability was 105% (inactive).

For the compound `Cc1cc(C)c(NC(=O)CSc2nc3c(c(=O)n2C)SC(C)C3)c(C)c1` (stereo not drawn), the viability was 77.5% (inactive).

On to `CC(=O)c1ccc(OCC(O)CN2CCN(CCO)CC2)cc1` (stereo not drawn), for which the viability is 101% (inactive).

For `CCn1cc(C(=O)NCC2CCCO2)c(=O)c2cc(S(=O)(=O)N(C)C)ccc21` (stereo not drawn), the viability was 94.9% (inactive).

For the compound `C=CCSc1nc(N)c2c(C)c(C)sc2n1`, the viability was 92.4% (inactive).

With `CC1CCCN(C(=O)c2cc3c(-c4ccc(Cl)cc4)nn(C)c3s2)C1` (stereo not drawn), the viability was 93.3% (inactive).

As for `COc1cccc2cc(C(=O)OC3CCN(C)CC3)c(=O)oc12`, the viability was 107% (inactive).

Turning to `COC(=O)c1cn(C(=O)c2ccc(Br)o2)c2ccccc12`, the viability was 102% (inactive).

On to `COc1cc(NC(=O)C2C3C=CC(C3)C2C(=O)O)c(OC)cc1Cl` (stereo not drawn), for which the viability was 91.8% (inactive).

With `COc1ccc(C2CC(c3ccc(C)cc3)Nc3ncnn32)cc1` (stereo not drawn), the viability was 88.7% (inactive).

Regarding `CCc1ccc(C2CC(c3cccc(OC)c3)n3nc(N)nc3N2)cc1` (stereo not drawn), the viability was 81.1% (inactive).

As to `COc1ccc(NS(=O)(=O)c2coc(C(N)=O)c2)cc1Cl`, the viability was 102% (inactive).

For the compound `O=C1c2ccccc2S(=O)(=O)N1CC(O)Cn1c2ccccc2c2ccccc21` (stereo not drawn), the viability is 96.3% (inactive).

As to `O=C(Nc1nnc(-c2ccc(Cl)cc2)o1)C1CCCCC1`, the viability was 58.2% (inactive).

For `O=C1c2ccccc2C(Nc2ccc(F)cc2F)N1CCN1CCOCC1` (stereo not drawn), the viability is 104% (inactive).

With `CCOc1ccc(N(CC(=O)NC2CCCCC2)S(=O)(=O)c2c(C)noc2C)cc1`, the viability is 89% (inactive).

As to `Cc1ccc2oc(=O)c3cnn(CC(=O)N4CCCc5ccccc54)c3c2c1`, the viability was 82.3% (inactive).

Regarding `O=C(Nn1cnnc1)C1Cc2ccccc2CN1S(=O)(=O)c1ccc(F)cc1` (stereo not drawn), the viability is 102% (inactive).

As to `Cc1cc(C)cc(N(CC(=O)NC2CCC(C)CC2)S(=O)(=O)c2c(C)noc2C)c1` (stereo not drawn), the viability is 94.9% (inactive).

As for `Cc1nc2ccccn2c1/C(O)=C1\C(=O)C(=O)N(CCCN(C)C)C1c1ccc(F)cc1` (stereo not drawn), the viability is 88.1% (inactive).

Consider `CC(=O)N(C(C)=O)c1ncc2c([nH]c3ccccc32)c1C#N`, for which the viability is 64.7% (inactive).

`CC(C)c1ccc(C(O)c2cnc(C(C)C)n2C)cc1` (stereo not drawn): the viability is 91% (inactive).

Take `COCCn1cc(C(=O)c2ccccc2OCC(=O)Nc2cc(C)on2)cc(C#N)c1=O`: the viability is 99.5% (inactive).

With `O=C(NC(=O)c1cccc(F)c1)OC[C@@H]1CCCN2CCCC[C@H]12`, the viability is 96.3% (inactive).

For the compound `CCN1CCN(C(=O)Cn2ncc3ccsc3c2=O)CC1`, the viability was 101% (inactive).

With `CCCC(=O)Nc1cc(C)c2c(=O)oc3ccccc3c2n1`, the viability is 86.1% (inactive).

Turning to `Cc1cc(C)c(C#N)c(SCC(=O)Nc2ccc(S(=O)(=O)Nc3onc(C)c3C)cc2)n1`, the viability was 100% (inactive).

For the compound `CC1=C(C(N)=O)C(c2ccncc2)n2nc(-c3ccccc3Cl)nc2N1` (stereo not drawn), the viability is 98.8% (inactive).

Take `O=C(C1CCCN1S(=O)(=O)c1cccc2cccnc12)N1CCn2c1nc1ccccc12` (stereo not drawn): the viability was 101% (inactive).

Take `Cc1ccc(C(=O)CC2(O)C(=O)N(C)c3ccc(Br)cc32)c(C)c1` (stereo not drawn): the viability is 74.7% (inactive).

Turning to `COc1ccc(OCCSc2nc3ccccc3n2CC(=O)O)cc1`, the viability was 94.8% (inactive).
